# Measured values taken from publication PMC12864922, “TDP-43 directly inhibits mRNA accumulation in neurites through modulation of mRNA stability”.
# The full ranking holds about 9,900 sequences; the median of “r (bound/input frequency ratio)” is about 0.7, and the highest 2% start at about 6.5. The sample as a whole holds a higher share of the highest values than the screen did.
# B1: ENSMUSG00000022095.186|Fam160b2|219:232;234:260 (ssRNA)
# RNA: GGGAGUUCUACAGUCCGACGAUCGCUUCGAUAUCCGCAUGCUACACAACAGGCCUGCAGUUGUUGGCUUCCCUCCUGGGCAAGGAGGAGCAGGCCAGAGCCCCUUUUGCUUCCUUUUCCUGCCCAUGCCACCUCUCGAAGCCGGGCACAGGUUGCCAGGAGGUGACAUGAAAGAGGAGGAAACUCCAUGACCUCUACAUCCCCCGCAGUCCUCCCAGCGGGGGAGGACUUCUCUGCUGCUCCGAAGAACAUCAUGCACUCCACACACACACACACACACACACACACACACACACACACACACCUCUUGCGGUCGCACUAGUGUGGAAUUCUCGGGUGUCAAGG
# B2: ENSMUSG00000022095.184|Fam160b2 (ssRNA)
# RNA: GGGAGUUCUACAGUCCGACGAUCGCUUCGAUAUCCGCAUGCUACAGGCAUUACCUCACAACAGGCCUGCAGUUGUUGGCUUCCCUCCUGGGCAAGGAGGAGCAGGCCAGAGCCCCUUUUGCUUCCUUUUCCUGCCCAUGCCACCUCUCGAAGCCGGGCACAGGUUGCCAGGAGGUGACAUGAAAGAGGAGGAAACUCCAUGACCUCUACAUCCCCCGCAGUCCUCCCAGCGGGGGAGGACUUCUCUGCUGCUCCGAAGAACAUCAUGCACUCCUGUGUGUGUGUGUGAGUGUGUGUGUGUGUGCUCUUGCGGUCGCACUAGUGUGGAAUUCUCGGGUGUCAAGG
# B3: ENSMUSG00000022095.184|Fam160b2|231:244;246:260 (ssRNA)
# RNA: GGGAGUUCUACAGUCCGACGAUCGCUUCGAUAUCCGCAUGCUACAGGCAUUACCUCACAACAGGCCUGCAGUUGUUGGCUUCCCUCCUGGGCAAGGAGGAGCAGGCCAGAGCCCCUUUUGCUUCCUUUUCCUGCCCAUGCCACCUCUCGAAGCCGGGCACAGGUUGCCAGGAGGUGACAUGAAAGAGGAGGAAACUCCAUGACCUCUACAUCCCCCGCAGUCCUCCCAGCGGGGGAGGACUUCUCUGCUGCUCCGAAGAACAUCAUGCACUCCACACACACACACACACACACACACACACACCUCUUGCGGUCGCACUAGUGUGGAAUUCUCGGGUGUCAAGG
# B4: ENSMUSG00000022095.191|Fam160b2 (ssRNA)
# RNA: GGGAGUUCUACAGUCCGACGAUCGCUUCGAUAUCCGCAUGCUACCUGGGCAAGGAGGAGCAGGCCAGAGCCCCUUUUGCUUCCUUUUCCUGCCCAUGCCACCUCUCGAAGCCGGGCACAGGUUGCCAGGAGGUGACAUGAAAGAGGAGGAAACUCCAUGACCUCUACAUCCCCCGCAGUCCUCCCAGCGGGGGAGGACUUCUCUGCUGCUCCGAAGAACAUCAUGCACUCCUGUGUGUGUGUGUGAGUGUGUGUGUGUGUGUGUGUGUGUGUGUGUGUGUAUGUGUGUGUAUAUGUGUGUGUGCUCUUGCGGUCGCACUAGUGUGGAAUUCUCGGGUGUCAAGG
# B5: ENSMUSG00000022095.190|Fam160b2 (ssRNA)
# RNA: GGGAGUUCUACAGUCCGACGAUCGCUUCGAUAUCCGCAUGCUAUUCCCUCCUGGGCAAGGAGGAGCAGGCCAGAGCCCCUUUUGCUUCCUUUUCCUGCCCAUGCCACCUCUCGAAGCCGGGCACAGGUUGCCAGGAGGUGACAUGAAAGAGGAGGAAACUCCAUGACCUCUACAUCCCCCGCAGUCCUCCCAGCGGGGGAGGACUUCUCUGCUGCUCCGAAGAACAUCAUGCACUCCUGUGUGUGUGUGUGAGUGUGUGUGUGUGUGUGUGUGUGUGUGUGUGUGUAUGUGUGUGUAUAUGUGCUCUUGCGGUCGCACUAGUGUGGAAUUCUCGGGUGUCAAGG
# B6: ENSMUSG00000022095.194|Fam160b2 (ssRNA)
# RNA: GGGAGUUCUACAGUCCGACGAUCGCUUCGAUAUCCGCAUGCUAGGCCAGAGCCCCUUUUGCUUCCUUUUCCUGCCCAUGCCACCUCUCGAAGCCGGGCACAGGUUGCCAGGAGGUGACAUGAAAGAGGAGGAAACUCCAUGACCUCUACAUCCCCCGCAGUCCUCCCAGCGGGGGAGGACUUCUCUGCUGCUCCGAAGAACAUCAUGCACUCCUGUGUGUGUGUGUGAGUGUGUGUGUGUGUGUGUGUGUGUGUGUGUGUGUAUGUGUGUGUAUAUGUGUGUGUGUGUGUGUAUGUGUGUGUGCUCUUGCGGUCGCACUAGUGUGGAAUUCUCGGGUGUCAAGG
# B7: ENSMUSG00000022095.185|Fam160b2 (ssRNA)
# RNA: GGGAGUUCUACAGUCCGACGAUCGCUUCGAUAUCCGCAUGCUAUUACCUCACAACAGGCCUGCAGUUGUUGGCUUCCCUCCUGGGCAAGGAGGAGCAGGCCAGAGCCCCUUUUGCUUCCUUUUCCUGCCCAUGCCACCUCUCGAAGCCGGGCACAGGUUGCCAGGAGGUGACAUGAAAGAGGAGGAAACUCCAUGACCUCUACAUCCCCCGCAGUCCUCCCAGCGGGGGAGGACUUCUCUGCUGCUCCGAAGAACAUCAUGCACUCCUGUGUGUGUGUGUGAGUGUGUGUGUGUGUGUGUGUGCUCUUGCGGUCGCACUAGUGUGGAAUUCUCGGGUGUCAAGG
# B8: ENSMUSG00000022095.183|Fam160b2 (ssRNA)
# RNA: GGGAGUUCUACAGUCCGACGAUCGCUUCGAUAUCCGCAUGCUACGGCGCCAGGCAUUACCUCACAACAGGCCUGCAGUUGUUGGCUUCCCUCCUGGGCAAGGAGGAGCAGGCCAGAGCCCCUUUUGCUUCCUUUUCCUGCCCAUGCCACCUCUCGAAGCCGGGCACAGGUUGCCAGGAGGUGACAUGAAAGAGGAGGAAACUCCAUGACCUCUACAUCCCCCGCAGUCCUCCCAGCGGGGGAGGACUUCUCUGCUGCUCCGAAGAACAUCAUGCACUCCUGUGUGUGUGUGUGAGUGUGUGUGCUCUUGCGGUCGCACUAGUGUGGAAUUCUCGGGUGUCAAGG
# B9: ENSMUSG00000022095.192|Fam160b2 (ssRNA)
# RNA: GGGAGUUCUACAGUCCGACGAUCGCUUCGAUAUCCGCAUGCUACAAGGAGGAGCAGGCCAGAGCCCCUUUUGCUUCCUUUUCCUGCCCAUGCCACCUCUCGAAGCCGGGCACAGGUUGCCAGGAGGUGACAUGAAAGAGGAGGAAACUCCAUGACCUCUACAUCCCCCGCAGUCCUCCCAGCGGGGGAGGACUUCUCUGCUGCUCCGAAGAACAUCAUGCACUCCUGUGUGUGUGUGUGAGUGUGUGUGUGUGUGUGUGUGUGUGUGUGUGUGUAUGUGUGUGUAUAUGUGUGUGUGUGUGUGCUCUUGCGGUCGCACUAGUGUGGAAUUCUCGGGUGUCAAGG
# Target: TDP-43 (Homo sapiens, UniProt Q13148 1-414)
# Sequence (Q13148 whole entry): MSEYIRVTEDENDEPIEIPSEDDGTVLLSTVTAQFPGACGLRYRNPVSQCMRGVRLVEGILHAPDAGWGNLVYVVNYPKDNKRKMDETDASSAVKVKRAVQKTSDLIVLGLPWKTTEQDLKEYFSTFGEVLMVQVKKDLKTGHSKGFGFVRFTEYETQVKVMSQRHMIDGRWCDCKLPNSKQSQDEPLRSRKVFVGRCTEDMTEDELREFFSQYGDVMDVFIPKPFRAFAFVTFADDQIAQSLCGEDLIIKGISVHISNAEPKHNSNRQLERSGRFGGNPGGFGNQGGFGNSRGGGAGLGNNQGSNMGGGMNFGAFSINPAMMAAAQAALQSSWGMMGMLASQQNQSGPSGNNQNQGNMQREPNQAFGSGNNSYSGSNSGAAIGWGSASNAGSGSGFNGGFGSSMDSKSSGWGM
# Test: RNA Bind-n-Seq with designed 260-mer pool; 25 mM Tris-HCl, 150 mM KCl, 3 mM MgCl2, BSA (printed 500 mg/mL), 20 units/mL SUPERase IN; pH not stated; 500 nM RNA pool, 1 h, 4 C; TDP-43 5, 50, 500 nM; high values mean tight binding
# Conditions: protein: recombinant; tags: SBP (GST cleaved off with PreScission; pGEX-GST-SBP)
# Method in brief: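 Binding (R) is the ratio of each oligo's mapped-read-normalized abundance in the bound fraction to its abundance in the input. To obtain it, SBP-tagged recombinant TDP-43 (5, 50 or 500 nM) on streptavidin beads was incubated with 500 nM of an in vitro-transcribed 260-nt 3′ UTR oligo pool for 1 h at 4 °C in 25 mM Tris-HCl, 150 mM KCl, 3 mM MgCl2, BSA and SUPERase IN. The RNA retained after washing was released with biotin, then reverse transcribed, amplified by PCR and sequenced.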
row,Binder,binding signal
1,B1,2.91 R (bound/input frequency ratio)
2,B2,3.46 R (bound/input frequency ratio)
3,B3,3.13 R (bound/input frequency ratio)
4,B4,5.73 R (bound/input frequency ratio)
5,B5,7.2 R (bound/input frequency ratio)
6,B6,7.48 R (bound/input frequency ratio)
7,B7,4.85 R (bound/input frequency ratio)
8,B8,1.73 R (bound/input frequency ratio)
9,B9,8.2 R (bound/input frequency ratio)
